This is part of a sample that, as a whole, favours compounds with a hit. Of some 79,000 tested, about 15% had one in any assay. Unmarked numbers belong to inactive results. Calls of active or inactive are those of the source. No stated cut-off is given here; in the data, active means growth inhibition above about 70%; inactive means the rest. Where a SMILES comes first, the peptide text is derived from it.

The results in this text go back to PubChem BioAssay (NCI).

Test [1] can be described thus: NCI Yeast Anticancer Drug Screen. Data for the rad50 strain (AID 155).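 Further: 0% = growth of vehicle-only cultures of the same strain.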 The settings on record: S. cerevisiae rad50 strain growth inhibition; at 50.0 µM; active compounds read high. The procedure, abridged:
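DNA repair mutant yeast, compound exposure, growth read-out; inhibition is taken relative to vehicle.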

Test [2] in a line: NCI Yeast Anticancer Drug Screen. Data for the mec2-1 strain (AID 157). The conditions noted are these: S. cerevisiae mec2-1 strain, at 50.0 µM, active compounds read high. An outline of the steps:
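Vehicle-treated cultures served as reference for growth inhibition of compound-exposed mec2-1 yeast.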

The nature of test [3]: NCI Yeast Anticancer Drug Screen. Data for the sgs1 mgt1 strain (AID 161).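 Further: 0% = growth of cultures given vehicle only.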 The settings on record: S. cerevisiae sgs1 mgt1 strain, at 50.0 µM, active compounds read high. The procedure, abridged:
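Inhibition of yeast growth, normalised to vehicle-treated controls, is reported for a strain bearing genetic alterations in DNA damage repair.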

The nature of test [4]: NCI Yeast Anticancer Drug Screen. Data for the cln2 rad14 strain (AID 165).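 Further: 0% = growth equal to vehicle treated cultures.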 The settings on record: S. cerevisiae cln2 rad14 strain, at 50.0 µM, active compounds read high. The procedure, abridged: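 Each compound was tested on cln2 rad14 yeast. Inhibition of growth was calculated against vehicle-exposed controls.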
Test [5] is described as follows: NCI Yeast Anticancer Drug Screen. Data for the bub3 strain (AID 167). The conditions noted are these: S. cerevisiae bub3 mutant strain, at 50.0 µM, active compounds read high. The procedure, abridged: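 In this screen, a yeast mutant lacking normal mitotic checkpoint function is challenged with compound. Relative growth versus vehicle gives the inhibition value.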
Test [6] can be described thus: NCI Yeast Anticancer Drug Screen. Data for the mlh1 rad18 strain (AID 175). The settings on record: S. cerevisiae mlh1 rad18 strain growth inhibition; at 50.0 µM; active compounds read high. An outline of the steps: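 Vehicle-treated cultures served as the reference for growth inhibition in a yeast strain carrying DNA damage repair alterations exposed to each compound.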

As to `O=c1c(SCc2ccc(Cl)cc2Cl)c(SCc2ccc(Cl)cc2Cl)cnn1-c1ccccc1`, the growth inhibition in test [1] was 16.8%; in test [2] it was -1.4%; in test [3], 7.3%; in test [4], 23.9%; in test [5], 1.05%; in test [6] it was 4.05%.
Regarding `O=C(CCl)Oc1cccc2cccnc12`, the growth inhibition in test [1] is -8.75%; in test [2], 9%; in test [3] it was -1.35%; in test [4] it was -12.2%; in test [5], -2.45%; in test [6] it was -2.75%.
On to `CSc1cnc(N)s1`, for which the growth inhibition in test [1] is 14.6%; in test [2], 14.8%; in test [3], 3%; in test [4], -13.1%; in test [5], -2.45%; in test [6], 32.4%.
Turning to `CCCCc1[nH]nc(-c2n[nH]c(CCCC)c2C)c1C`, the growth inhibition is 25.4% in test [1]; 14.1% in test [2]; 28.5% in test [3]; 7.95% in test [4]; 18.6% in test [5]; 27.9% in test [6].
As to `COC(=O)/C(=N\N)C(C(=O)C(=O)Nc1cc(Cl)ccc1Cl)c1nc2ccc([N+](=O)[O-])cc2[nH]c1=O` (configuration not stated), the growth inhibition in test [1] was 13.1%; in test [2] it was 6.6%; in test [3], -6.15%; in test [4] it was -20.2%; in test [5], 25.9%; in test [6], 12.7%.
As for `O=C(O)CCC1(c2ccccc2)NC(=O)NC1=O` (configuration not stated), the growth inhibition in test [1] was -39.1%; in test [2], -2.85%; in test [3], -18.4%; in test [4] it was -37%; in test [5], -1.1%; in test [6] it was -6.75%.
For `Cc1cc(=O)oc2c(C(=O)/C=C/N(C)C)c(O)ccc12`, the growth inhibition in test [1] was -29.9%; in test [2], 4.1%; in test [3], 7.85%; in test [4] it was 0.25%; in test [5], 9.95%; in test [6] it was 7.7%.
As for `Cc1cccc(Cl)c1OCC(=O)Nc1ccccc1`, the growth inhibition in test [1] was 20.9%; in test [2] it was 10.1%; in test [3] it was 20.8%; in test [4], 0.8%; in test [5], 58.6%; in test [6], -3.65%.
`c1ccc(C2=NN(c3ccccc3)C3C4CCC(C4)C23)cc1` (configuration not stated): the growth inhibition in test [1] is -5.6%; in test [2], 8.15%; in test [3], -6.2%; in test [4], -49%; in test [5], 13.8%; in test [6], 12.1%.
In the case of `O=C(Oc1ccccc1Cl)C1=C(C(=O)Oc2ccccc2Cl)CCC1`, the growth inhibition was 51.4% in test [1]; -1.2% in test [2]; 45.5% in test [3]; -1.45% in test [4]; 4.55% in test [5]; 9.75% in test [6].
Take `O=C(COc1ccc(Cl)cc1Cl)Nc1ccc(N=Nc2ccccc2)cc1`: the growth inhibition is -0.5% in test [1]; 7.55% in test [2]; -1.95% in test [3]; -3.65% in test [4]; -2.8% in test [5]; 19.9% in test [6].
As to `CSc1nc(N)c(NS(=O)(=O)c2ccc([N+](=O)[O-])cc2)c(=O)[nH]1`, the growth inhibition in test [1] was 4.35%; in test [2] it was -8.05%; in test [3], 5.65%; in test [4], -3.95%; in test [5] it was 10.1%; in test [6], 14.1%.
For the compound `COc1ccccc1-n1nnc2c(N)nc(N)nc21`, the growth inhibition is 7.05% in test [1]; -12.2% in test [2]; -13.2% in test [3]; 4.05% in test [4]; -22.1% in test [5]; -9.25% in test [6].
As to `CC(C)CCCC(C)C1CCC2(C)C3=C(CCC12C)C1(C)Cc2nonc2C(C)(C)C1CC3` (configuration not stated), the growth inhibition was 20.9% in test [1]; 3.35% in test [2]; 3.3% in test [3]; 14.9% in test [4]; 0.55% in test [5]; 11.3% in test [6].
On to `CN(C)c1ccc(/C=c2\sc3nc4ccccc4n3c2=O)cc1`, for which the growth inhibition in test [1] is -8.75%; in test [2], -32.3%; in test [3] it was -13.1%; in test [4], -15.3%; in test [5], -16.5%; in test [6], -21.4%.
`N[C@@H](CSSc1ccccc1C(=O)O)C(=O)O`: the growth inhibition is -32.9% in test [1]; -7.25% in test [2]; -14.4% in test [3]; 1.85% in test [4]; 0.8% in test [5]; -10.3% in test [6].
`COc1cccc(OC(=O)Nc2cccc(Cl)c2)c1`: the growth inhibition in test [1] was 38.2%; in test [2], 38.4%; in test [3], 49.4%; in test [4], 38.8%; in test [5], 41.5%; in test [6], 51.6%.
As to `COC(=O)Cc1ccccn1`, the growth inhibition in test [1] is 0.4%; in test [2], -18.9%; in test [3] it was 1.4%; in test [4] it was 14.5%; in test [5], -21.5%; in test [6] it was 22.4%.
Consider `NC(Cc1ccccc1)C(=O)CCl` (configuration not stated), for which the growth inhibition in test [1] is 31.6%; in test [2], 29.8%; in test [3], 40.8%; in test [4] it was 18.4%; in test [5] it was 36.2%; in test [6], 46.5%.
On to `CN(C)c1ccc(C2(c3ccc(N(C)C)cc3)NNC(=O)c3cc(N(C)C)ccc32)cc1`, for which the growth inhibition in test [1] is 21.4%; in test [2] it was 5%; in test [3], 13.2%; in test [4] it was 16.8%; in test [5] it was -3.15%; in test [6], 1.8%.
With `CC(=O)C(CCC#N)(CCC#N)C(=O)Nc1ccccc1`, the growth inhibition is -9% in test [1]; 10.5% in test [2]; 3.35% in test [3]; -6% in test [4]; -2.05% in test [5]; -21.5% in test [6].
Turning to `CCOc1ncc(C(O)c2ccc(F)cc2)c(OCC)n1` (configuration not stated), the growth inhibition in test [1] is 17.1%; in test [2] it was -3.95%; in test [3], 1.15%; in test [4], -52.4%; in test [5], 11.4%; in test [6], 0.3%.
Consider `Oc1ccc(O)c(CCCc2cc(O)ccc2O)c1`, for which the growth inhibition in test [1] is 13.3%; in test [2], 7.8%; in test [3], -2.25%; in test [4], 0.5%; in test [5] it was 6.95%; in test [6], 49.5%.
Turning to `CCOC1(c2ccccc2)NC(=O)NC1(OCC)c1ccccc1` (configuration not stated), the growth inhibition is 14.2% in test [1]; 5.75% in test [2]; 18% in test [3]; -20.1% in test [4]; 0.05% in test [5]; -9.6% in test [6].
Turning to `COC(=O)c1ccccc1NC(=O)Nc1cccc(Cl)c1C`, the growth inhibition in test [1] is 13.8%; in test [2], -2.25%; in test [3], 25.2%; in test [4] it was 12%; in test [5] it was 17.6%; in test [6] it was 17.4%.
With `O=[N+]([O-])c1cc2c(c([N+](=O)[O-])c1)Nc1cc(Cl)ccc1O2`, the growth inhibition is 1.6% in test [1]; 19.8% in test [2]; 17.6% in test [3]; 11.8% in test [4]; 4.4% in test [5]; 26.9% in test [6].
Consider `CC12O[C@H](c3ccccc3)[C@H](c3ccccc3)N1C(=O)C1(C(=O)OCc3ccccc3)CC12` (some centres not stated), for which the growth inhibition was 11.3% in test [1]; -7.35% in test [2]; 6.4% in test [3]; 2.15% in test [4]; -7.05% in test [5]; -3.45% in test [6].
On to `O=C(Nc1ccc(Cl)c(C(F)(F)F)c1)C(=O)c1c(O)c2ccccc2oc1=O`, for which the growth inhibition in test [1] was 9.85%; in test [2], 4.7%; in test [3], -11.7%; in test [4], -38.5%; in test [5], -19.1%; in test [6], 5.3%.
For the compound `COc1ccc(C=Nc2ccc3c(c2)OCO3)cc1Br`, the growth inhibition was 16.9% in test [1]; 16.9% in test [2]; 11.7% in test [3]; 14.6% in test [4]; 9.4% in test [5]; 19.2% in test [6].
On to `O=C1NC(=S)S/C1=C\c1ccncc1`, for which the growth inhibition in test [1] was 12.4%; in test [2], -7.4%; in test [3], -10.4%; in test [4], 0.9%; in test [5] it was 0.05%; in test [6], -19.1%.
Turning to `O=C(Nc1ccc(Cl)cc1)OCCSc1nc2ccccc2s1`, the growth inhibition in test [1] is -6.05%; in test [2], -30.1%; in test [3] it was 21.5%; in test [4] it was 9.35%; in test [5] it was 4.55%; in test [6] it was -3.9%.
With `CCN(CC)S(=O)(=O)c1ccc(S(C)(=O)=O)cc1`, the growth inhibition in test [1] is -19.8%; in test [2], -10.9%; in test [3], -8.05%; in test [4], -60.1%; in test [5], 8.35%; in test [6], -14.2%.
Consider `CCCNN(CCC)C(N)=O`, for which the growth inhibition in test [1] was 0.6%; in test [2] it was 13.7%; in test [3], -5.75%; in test [4], 2.75%; in test [5], 24.1%; in test [6] it was -7.25%.
Consider `CC(C(O)c1ccc(Cl)cc1)C(O)(C(F)(F)F)C(F)(F)F` (configuration not stated), for which the growth inhibition in test [1] is 99.2% (active); in test [2], 99.3% (active); in test [3] it was 99.2% (active); in test [4] it was 99% (active); in test [5], 99% (active); in test [6], 99.4% (active).
Consider `O=C(CC(=O)N(C(=O)c1ccccc1)c1ccc(Cl)cc1)N/N=C\c1cc(N=Nc2ccccc2Cl)ccc1O`, for which the growth inhibition is -13.8% in test [1]; -10.1% in test [2]; 14.8% in test [3]; 15.2% in test [4]; -21.4% in test [5]; 9.1% in test [6].
With `CCOC(=O)CNC(=O)C(Cc1ccccc1)NC(=O)C(N)CC(=O)O` (stereo not drawn) (H-Asp-Phe-Gly-OEt; configuration not given here), the growth inhibition in test [1] is -18.6%; in test [2], -42.4%; in test [3], -12.1%; in test [4], -19.9%; in test [5], -13.4%; in test [6] it was -25%.
Turning to `COc1ccc(NC(=O)CCc2cc(C(C)(C)C)n[nH]2)cc1`, the growth inhibition was -22.1% in test [1]; -15.8% in test [2]; -3.8% in test [3]; 12.6% in test [4]; -16.7% in test [5]; -8.5% in test [6].
